Source: PubChem BioAssay (NCI)
This is part of a sample that, as a whole, favours compounds with a hit. Of some 83,000 tested, about 20% had one in any assay.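 Cells were grown in 96-well plates and exposed to the test compound at a single concentration for 48 hours; results are reported as percent growth, with values below 10 considered active.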 Unmarked numbers belong to inactive results. Active and inactive are the calls of the source.

Key:
Experiment in all cases: NCI-60 one-dose screen, 48 h (100 = growth as untreated, 0 = no growth, -100 = all killed)
Conditions in all cases: 10 µM
[1] = test system: T-47D breast
[2] = test system: BT-549 breast
[3] = test system: MDA-MB-435 melanoma
[4] = test system: SW-620 colon
[5] = test system: MCF7 breast
[6] = test system: HCT-116 colon
[7] = test system: KM12 colon
[8] = test system: HCC-2998 colon

SMILES | growth [1] | growth [2] | growth [3] | growth [4] | growth [5] | growth [6] | growth [7] | growth [8]
Clc1cc(Cl)c(Cl)c(-c2nc(-c3cccnc3)cs2)c1 | -7.29% (active) | 98.3% | 4.27% (active) | 46.2% | 63.6% | 40.2% | 103% | –
CCCCCCCCCCCC(c1ccccc1)N(C)C (centres undefined) | 99.7% | 101% | 102% | 95.4% | 91.3% | 94.4% | 104% | –
COc1cc(-c2cc(/C=C/C(C)=O)[nH]n2)cc(OC)c1OC | 32.2% | 71.7% | 61.8% | 74.3% | – | 39% | 72% | 103%
O=C(/C=C/c1nnc2n(Cc3ccccc3)c(=O)c3c4c(sc3n12)CCCC4)c1ccccc1 | -39.2% (active) | 82.4% | 93.2% | 9.38% (active) | – | 44.1% | 55.2% | 87.8%
Cc1cnc(C=O)c2cccc([N+](=O)[O-])c12 | 82.3% | 88.5% | 106% | 47.4% | – | 17.5% | 99.2% | 101%
CNC(=O)c1cc(Oc2ccc(NC(=O)Nc3ccc(Cl)c(OC(C)C)c3)c(F)c2)ccn1 | 9.9% (active) | 75.1% | 43.2% | 68.2% | – | 30.4% | 24.4% | 66.7%
CC1(C)CC(OCCCC[P+](c2ccccc2)(c2ccccc2)c2ccccc2)CC(C)(C)N1O | -2.14% (active) | 17.3% | -57.9% (active) | 2.74% (active) | -1.61% (active) | 12.4% | -51.6% (active) | –
CC(C)OCc1cc(CN2CCN(c3cccc(Cl)c3)CC2)c(O)c2ncccc12 | 3.25% (active) | -46% (active) | -28.5% (active) | -3.23% (active) | 4.89% (active) | -55.5% (active) | -23% (active) | -21.6% (active)
CCOC(=O)c1c(O)c2cc(-c3ccccc3)nc(OCC)c2c(=O)n1C | 94.7% | 133% | 90.1% | 104% | 93.8% | 87.7% | 104% | –
COc1cc(/C=C2\C(=O)Nc3cc(C)c(O)cc32)cc(OC)c1OC | 39.2% | 42.3% | -34.5% (active) | 55.1% | 25.7% | 56.8% | 21.9% | –
COc1cc(-c2nc3cc(Cl)c(Cl)cc3[nH]2)ccc1OCC(=O)NN | 66.9% | 95% | 63.6% | 80.9% | – | 96.1% | 64.6% | 103%
C=CCOc1ccc2c(c1)CC=C1[C@@H]2CC[C@]2(C)C(=O)/C(=N/O)C[C@@H]12 | 87.8% | 89.1% | 72.6% | 79.6% | – | 66.8% | 57.9% | 74.8%
O/N=C1\CCC2CCCCC2C1 (centres undefined) | 94% | 105% | 104% | 109% | 93% | 103% | 106% | 106%
C/C(=N\NC(=O)c1sc(=S)n(C)c1N)c1cc2ccccc2o1 | 78.2% | 87.2% | 41% | 81.3% | 34.8% | 59.1% | 21.5% | –
O=C(C=P(c1ccccc1)(c1ccccc1)c1ccccc1)c1ccc(Br)cc1 | 87.9% | 107% | 106% | 80.7% | 92.4% | 67.8% | 83.4% | –
CC(=O)OC1Oc2ccccc2-c2oc(=O)c(-c3cc(=O)oc4cc(O)ccc34)cc21 (centres undefined) | -17.5% (active) | 61.4% | 86.8% | 92.2% | 85.5% | 87.3% | 89.2% | –
Oc1ccc(/C=N\Nc2ccccn2)c(O)c1 | 33.7% | 23.7% | 34.2% | 35.3% | 0.224% (active) | 4.54% (active) | 38.4% | 23.9%
N=C(N)c1ccc(-c2ccc(-c3ccccc3)s2)s1 | -66.9% (active) | 88.9% | -83.3% (active) | – | -71.5% (active) | -62% (active) | – | -80.8% (active)

SMILES | growth [1] | growth [2] | growth [3] | growth [4] | growth [5] | growth [6] | growth [7] | growth [8]
CNCCCNCCCN1C(=O)c2ccc3c4c(ccc(c24)C1=O)C(=O)N(CCCNCc1ccccc1OC)C3=O | -30.3% (active) | 78.1% | -58.6% (active) | – | -51.7% (active) | -8.97% (active) | -16.9% (active) | -9.5% (active)
CCCOCC(O)CNCCN (centres undefined) | 103% | 110% | 98.5% | – | 97.4% | 104% | 122% | 131%
COc1ccc(NC(=O)CCn2cnc3c(cc(-c4ccccc4)n3-c3ccccc3)c2=O)cc1 | 90.8% | 92.2% | 96% | – | 83.3% | 91.4% | 110% | 96.3%
CC(C)C[C@H](NC(=O)Cn1ccc(Nc2ccccc2)cc1=O)B(O)O | -4.25% (active) | 9.01% (active) | -85.4% (active) | 15% | – | -6.59% (active) | 36.1% | 9.37% (active)
COc1ccc(C(=O)/C=C/c2cc(-c3ccc(OC)c(OC)c3)n[nH]2)cc1OC | -7.46% (active) | -60.1% (active) | -33.1% (active) | -48.8% (active) | – | -89.2% (active) | -74.1% (active) | -85.8% (active)
CC(C)OP(=O)(O)c1ncc(-c2ccc(C(F)(F)F)cc2)c(NC2CCCCCC2)n1 | 41.7% | 86.6% | 62.7% | – | 51.1% | 53.1% | 48% | 89.8%
CCOCC[P+](c1ccccc1)(c1ccccc1)c1ccccc1 | 18% | 36.9% | 28.8% | 60% | – | 38.1% | 25.8% | 31.7%
COc1ccc(-c2nc(-c3ccccc3)c(-c3ccccc3)[nH]2)cc1OC1CCCC1 | 35.1% | 81.9% | 78.9% | 82.6% | – | 73.6% | 43.5% | 69.7%
O=C(NNC(=O)c1ccncc1)Nc1ccc([N+](=O)[O-])cc1 | 90.8% | 121% | 94.1% | 100% | – | 110% | 104% | 106%
COc1ccc(C(=O)c2sc3nc(-c4cccs4)ccc3c2N)cc1OC | 25.3% | 48.9% | 5.62% (active) | 45.4% | – | 43.3% | 38.1% | 82%
CC(C)(C)c1ccc(OCCCCCCN2CCNCC2)cc1 | 34.8% | 58.7% | 68.3% | – | 17.5% | 8.35% (active) | 51.1% | -47.1% (active)
COc1ccc(-c2nsc3c2NC(=O)CC3c2ccc(Cl)cc2)cc1 (centres undefined) | 69.1% | 73.5% | 81% | 103% | – | 85.8% | 82.7% | 93.2%
NC(N)=NS(=O)(=O)c1ccc(Nc2ccc3nnc(-c4ccncc4)n3n2)cc1 | 96.4% | 112% | 110% | – | 91.3% | 100% | 100% | 99.1%
COc1ccc(-c2cc(/C=C3\C(=O)Nc4cc(Cl)ccc43)[nH]n2)cc1OC | 96.5% | 80.1% | 7.28% (active) | 47.1% | – | 50.9% | 64.4% | 98.8%
S=C(Cc1ccc(-c2ccccc2)cc1)N1CCOCC1 | 85.5% | 96.6% | 98.6% | 103% | – | 98.6% | 99.3% | 103%
CCCCCCCCCCCCCC[n+]1ccc(C)cc1 | 12.4% | -45% (active) | -64.8% (active) | -3.73% (active) | – | 0.372% (active) | -97.9% (active) | -69.7% (active)
CCCCCCCCCCCCCCCC(=O)N1CCN(C)CC1 | 74.3% | 83.1% | 59.8% | 90% | – | 57.3% | 76.2% | 81.8%
Cc1ccc(/C=C2\CN(Cc3cn(CCNc4ccnc5cc(Cl)ccc45)nn3)C/C(=C\c3ccc(C)cc3)C2=O)cc1 | -12.3% (active) | -71% (active) | -67.3% (active) | -63.6% (active) | – | -53.5% (active) | -93.8% (active) | -91% (active)
